Source: PubChem BioAssay (NCATS)
Several values for one entry are separate records, joined by “and”; a condition that tells them apart may be missing. Equal entries are not always repeated. Results filed as inconclusive are left out. Activity calls are given as the source filed them. Unless noted, calls come from the whole dose curve; as a rule, active = well fitted curve in the direction sought with a large enough effect; inconclusive = small, poorly fitted or top-dose-only effect, or another doubt; inactive = no such curve, though single readings can be large; an effect the other way counts as inactive or inconclusive.

Tests used:
[1] = Cell Viability - Jurkat (AID 426;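 active = dose-dependent loss of cell ATP signal giving a full or clear fitted curve, ranked by lower potency value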; note: potency is the fitted concentration of half-maximal effect); conditions: qHTS
In short: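 Jurkat (clone E6-1, human T-cell leukemia) cells, 5000/well in complete medium, were exposed to compound for 40 hr at 37 °C. Viability was read as intracellular ATP by CellTiter-Glo luminescence; AC50 came from Hill fits of concentration-response data.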

[2] = target: Mitogen-activated protein kinase 10 (Mus musculus) (UniProt Q61831); assay: JNK3 AlphaScreen Assay (AID 530; active = well fitted curve in either direction with a large enough effect, not every such curve was filed as active;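 note: kinase came from lysate of stimulated human HepG2 cells; signal reports phosphorylation of biotinylated GST-cJun 1-79 at Ser73 with 10 µM ATP; % is set by controls: 0 for no effect and ±100 for the full control effect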); conditions: JNK3 lysate, c-Jun phosphorylation; series mostly up to 11.4 µM
In short: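 JNK3 came from HepG2 lysates pre-activated with IL-1beta and TNF-alpha and phosphorylated biotinylated GST-cJun (1-79) at 10 uM ATP, pH 7.6, room temperature. Compounds were titrated. AlphaScreen signal used anti-phospho-cJun (Ser73) antibody.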

[3] = Cell Viability - NIH 3T3 (AID 541); conditions: NIH 3T3 cell viability, qHTS; activity change, negative = cytotoxicity: at 92.2 µM (top of the series);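 note: plate controls were DMSO alone for no effect and tamoxifen positive control for full effect; nearly all actives have a fitted effect of over 25% in size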
In short: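 NIH 3T3 mouse embryo fibroblasts (1000 cells/well) were plated in complete medium and treated with compound for 40 hr at 37 °C. Viability was read as intracellular ATP by CellTiter-Glo luminescence; AC50 values came from Hill-equation fits of concentration-response data.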

[4] = Cell Viability - LYMP1-003 - Assay at 40 hr (AID 964); conditions: LYMP1-003 lymphoblastoid viability; series mostly up to 92.2 µM; note: nearly all actives have a fitted effect of over 60% in size; note: potency is the fitted concentration of half-maximal effect
In short: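 Human lymphoblastoid LYMP1-003 cells, 2500/well in complete medium, rested 5 hr at 37 C, then exposed to compounds for 40 hr at 37 C. Viability read as intracellular ATP by CellTiter-Glo luminescence; AC50 from Hill fits of concentration-response data.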

[5] = Cell Viability - LYMP2-004 (AID 966); conditions: LYMP2-004 lymphoblastoid cell viability, qHTS; series mostly up to 92.2 µM;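 note: plate controls were DMSO only for no effect and tetraoctylammonium bromide control for full effect; nearly all actives have a fitted effect of over 65% in size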
In short: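 Human lymphoblastoid cells (2500/well) in complete medium were treated with compounds for 24 hr at 37 C, then intracellular ATP was measured by CellTiter-Glo luminescence. AC50 values came from Hill-equation fits of concentration-response data.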

[6] = MultiTox-Fluor Cytotoxicity Assay - LYMP1-001 - Live Cells (AID 947); conditions: LYMP1-001 lymphoblastoid cells, live-cell protease fluorescence viability; series mostly up to 92.2 µM;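 note: 0% = DMSO only and full inhibition = tetraoctylammonium bromide control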
[7] = Cell Viability - LYMP2-007 (AID 979); conditions: LYMP2-007 lymphoblastoid cell viability; series mostly up to 92.2 µM;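 note: cells exposed to compound for 24 h before reading; 0% = DMSO only and the negative end = 92 µM tetraoctylammonium bromide; nearly all actives have a fitted effect of over 60% in size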
In short: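 Human lymphoblastoid cells (2500/well) were plated in complete medium, incubated 5 hr at 37 C, then exposed to compounds for 24 hr at 37 C. Intracellular ATP was read by CellTiter-Glo luminescence after 30 min at room temperature; AC50 from Hill fits.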

[8] = target: Retinoic acid receptor RXR-alpha (Homo sapiens) (UniProt P19793); assay: qHTS assay for small molecule antagonists of retinoid X receptor alpha signaling (AID 588546; active = well fitted inhibition curve with a large enough effect in the signal ratio, with a control signal flat, not every such curve was filed as active; the % refers to the signal ratio;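 note: cells stimulated with 9-cis-retinoic acid as agonist; % is set by controls: 0 for no effect and ±100 for the full control effect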); conditions: HEK293T RXRa-UAS-bla, beta-lactamase ratio, antagonist mode
In short: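 Beta-lactamase reporter inhibition, read as CCF4 fluorescence ratio (ex 405, em 460/530 nm) after 2 h at RT. HEK293T UAS-bla cells, 2500/well, were stimulated with 9-cis-RA at 500 or 100 nM final alongside test compound for 18 h at 37 C.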

[9] = target: Thyroid hormone receptor beta (Homo sapiens) (UniProt P10828); assay: qHTS assay for small molecule antagonists of thyroid hormone receptor beta signaling (AID 588547; active = well fitted inhibition curve with a large enough effect in the signal ratio, with a control signal flat, not every such curve was filed as active; the % refers to the signal ratio;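 note: cells stimulated with 0.4 nM T3 agonist during compound exposure; % is set by controls: 0 for no effect and ±100 for the full control effect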); conditions: TR-UAS-bla HEK293, beta-lactamase ratio, antagonist mode, 18 h
In short: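 TR-UAS-bla GripTite HEK293 cells in 2% charcoal/dextran FBS medium were preincubated 4 h at 37 C, given compound (0.59 nM to 92 uM) plus 0.4 nM T3 (final) for 18 h, then CCF4 for 2 h at RT; Hill fit gave IC50.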

[10] = Cell Viability - LYMP2-025 (AID 976); conditions: LYMP2-025 lymphoblastoid cell viability; series mostly up to 92.2 µM;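 note: plate controls were DMSO only for no effect and tetraoctylammonium bromide control for full effect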
In short: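 Human lymphoblastoid LYMP2-025 cells (2500/well) were pre-incubated 5 hr at 37 C, then treated with compounds for 24 hr at 37 C in complete medium. Viability was read as intracellular ATP by CellTiter-Glo luminescence; AC50 from Hill fits.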

[11] = Cell Viability - LYMP2-014 (AID 983); conditions: LYMP2-014 lymphoblastoid cells, viability qHTS; series mostly up to 92.2 µM;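 note: plate controls were DMSO only for no effect and 92 µM tetraoctylammonium bromide for full effect; nearly all actives have a fitted effect of over 50% in size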
In short: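 Human lymphoblastoid cells (2500/well) were pre-incubated 5 hr at 37 C, then exposed to compounds in complete medium for 24 hr at 37 C. Intracellular ATP was read by CellTiter-Glo luminescence after 30 min at room temperature; AC50 from Hill fits.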

[12] = Cell Viability - LYMP2-016 (AID 984); conditions: LYMP2-016 lymphoblastoid cell viability, qHTS; series mostly up to 92.2 µM; note: % is set by controls: 0 for no effect and ±100 for the full control effect; nearly all actives have a fitted effect of over 55% in size
In short: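 Concentration-dependent ATP depletion measured in LYMP2-016 lymphoblastoid cells, 24 h, 37 C; luciferase-based luminescent detection; Hill-equation AC50.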

[13] = Cell Viability - LYMP2-018 (AID 985); conditions: LYMP2-018 lymphoblastoid cells, viability (qHTS); series mostly up to 92.2 µM;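 note: compound exposure lasted 24 hr at 37 °C; plate controls were DMSO only for no effect and tetraoctylammonium bromide at 92 µM for full effect; nearly all actives have a fitted effect of over 50% in size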
In short: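 Human lymphoblastoid cells (2500/well) were pre-incubated 5 hr at 37 C, then exposed to compounds for 24 hr at 37 C in complete medium. Viability was read as intracellular ATP by CellTiter-Glo luminescence; AC50 values came from Hill-equation fits.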

[14] = qHTS assay for small molecule antagonists of peroxisome proliferator-activated receptor delta signaling (AID 588535); conditions: HEK293T PPARd-UAS-bla, beta-lactamase FRET ratio, 18 h; 460 nm channel;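 note: cells co-treated with a PPAR-delta agonist as stimulator during compound exposure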
In short: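 GeneBLAzer PPAR-delta-UAS-bla HEK293T cells in medium with 2% charcoal/dextran FBS were preincubated 5 hrs at 37 C, then given compounds, incubated 18 hrs at 37 C, and read by CCF4 beta-lactamase fluorescence; IC50 from Hill fits.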

[15] = target: Peroxisome proliferator-activated receptor gamma (Homo sapiens) (UniProt P37231); assay: qHTS assay for small molecule antagonists of peroxisome proliferator-activated receptor gamma signaling (AID 588537; active = well fitted inhibition curve with a large enough effect in the signal ratio, with a control signal flat, not every such curve was filed as active; the % refers to the signal ratio;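 note: reporter cells co-stimulated with 50 nM rosiglitazone agonist during compound treatment; % of control where 0% means no effect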); conditions: HEK293 PPARg-UAS-bla, beta-lactamase ratio, antagonist mode; series mostly up to 76.8 µM
In short: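 PPAR-gamma-UAS-bla HEK293 cells (3000/well, 1% charcoal/dextran-stripped FBS) were preincubated 6-6.5 h at 37 C, given titrated compounds, then stimulated with 50 nM rosiglitazone for 16 h. Beta-lactamase activity was read with CCF4 dye; IC50 came from Hill fits.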

[16] = target: Vitamin D3 receptor (Homo sapiens) (UniProt P11473); assay: qHTS assay for small molecule antagonists of vitamin D receptor signaling (AID 588541; calls by dose curve;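 note: receptor activated by calcitriol during compound treatment; % is set by controls: 0 for no effect and ±100 for the full control effect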); conditions: HEK293T VDR-UAS-bla, beta-lactamase ratio, antagonist mode; series mostly up to 76.7 µM
In short: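 VDR-UAS-bla HEK293T cells (2000/well, 2% charcoal-stripped FBS) were treated with titrated compounds plus 1-alpha,25-dihydroxyvitamin D3 (50 nM or 3 nM final) for 16 h at 37 C. CCF4 beta-lactamase fluorescence was read; Hill fits gave IC50.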

[17] = Cell Viability - H-4-II-E (AID 543); conditions: H-4-II-E rat hepatoma viability; series mostly up to 92.2 µM; note: % is set by controls: 0 for no effect and ±100 for the full control effect; nearly all actives have a fitted effect of over 35% in size
In short: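 Rat hepatoma H-4-II-E cells (1500/well) were plated, incubated 5 hr at 37 °C, then exposed to compounds for 40 hr at 37 °C. Cellular ATP was read by CellTiter-Glo luminescence; AC50 came from Hill-equation fits of concentration-response data.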

[18] = qHTS assay for small molecule activators of the p53 signaling pathway (AID 651743; active = well fitted activation curve with a large enough effect in the signal ratio, not every such curve was filed as active; the % refers to the signal ratio; note: % of control where 0% means no effect); conditions: HCT-116 p53RE-bla, beta-lactamase FRET ratio, 16 h; activation: stronger effect = higher value
In short: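 p53RE-bla HCT-116 cells with a stably integrated beta-lactamase reporter under p53 response elements were plated, rested 5 hours at 37 C/5% CO2, then exposed to compounds in DMSO for 16 hours at 37 C. LiveBLAzer B/G FRET substrate was read after 2 hours at room temperature.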

[19] = Cell Viability - LYMP2-021 (AID 974); conditions: LYMP2-021 lymphoblastoid cells viability; series mostly up to 92.2 µM;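 note: compound exposure lasts 24 hours at 37 °C; % is set by controls: 0 for no effect and ±100 for the full control effect; nearly all actives have a fitted effect of over 55% in size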
In short: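 Human lymphoblastoid cells (2500/well) were preincubated 5 hr at 37 C, then exposed to compounds for 24 hr at 37 C in complete medium. Intracellular ATP was read by CellTiter-Glo luminescence; AC50 came from Hill-equation fits of concentration-response data.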

Chain of Retinoic acid receptor RXR-alpha (Homo sapiens) (P19793 whole entry, looked up): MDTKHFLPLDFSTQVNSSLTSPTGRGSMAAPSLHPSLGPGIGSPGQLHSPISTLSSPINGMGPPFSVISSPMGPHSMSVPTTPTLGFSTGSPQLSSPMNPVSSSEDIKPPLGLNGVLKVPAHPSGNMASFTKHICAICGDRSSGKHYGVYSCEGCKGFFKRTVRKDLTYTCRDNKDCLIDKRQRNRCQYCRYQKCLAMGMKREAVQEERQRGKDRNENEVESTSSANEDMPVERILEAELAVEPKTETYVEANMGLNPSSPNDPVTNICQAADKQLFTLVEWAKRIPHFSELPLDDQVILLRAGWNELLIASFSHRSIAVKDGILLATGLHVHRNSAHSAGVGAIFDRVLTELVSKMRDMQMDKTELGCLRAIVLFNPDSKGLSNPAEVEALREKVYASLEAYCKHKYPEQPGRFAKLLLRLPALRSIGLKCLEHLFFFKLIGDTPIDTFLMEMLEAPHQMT
Chain of Thyroid hormone receptor beta (Homo sapiens) (P10828 whole entry, looked up): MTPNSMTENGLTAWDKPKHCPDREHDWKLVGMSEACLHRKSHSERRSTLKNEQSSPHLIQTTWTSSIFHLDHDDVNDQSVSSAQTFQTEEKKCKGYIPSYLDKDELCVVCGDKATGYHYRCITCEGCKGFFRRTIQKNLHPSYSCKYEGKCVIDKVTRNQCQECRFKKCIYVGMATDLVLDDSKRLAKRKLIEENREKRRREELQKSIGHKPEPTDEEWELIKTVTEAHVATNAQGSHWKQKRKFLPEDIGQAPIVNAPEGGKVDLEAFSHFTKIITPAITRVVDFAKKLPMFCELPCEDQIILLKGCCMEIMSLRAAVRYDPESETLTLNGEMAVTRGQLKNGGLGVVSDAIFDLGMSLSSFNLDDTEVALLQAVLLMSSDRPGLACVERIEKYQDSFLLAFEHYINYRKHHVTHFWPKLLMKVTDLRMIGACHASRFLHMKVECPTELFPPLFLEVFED
Chain of Vitamin D3 receptor (Homo sapiens) (P11473 whole entry, looked up): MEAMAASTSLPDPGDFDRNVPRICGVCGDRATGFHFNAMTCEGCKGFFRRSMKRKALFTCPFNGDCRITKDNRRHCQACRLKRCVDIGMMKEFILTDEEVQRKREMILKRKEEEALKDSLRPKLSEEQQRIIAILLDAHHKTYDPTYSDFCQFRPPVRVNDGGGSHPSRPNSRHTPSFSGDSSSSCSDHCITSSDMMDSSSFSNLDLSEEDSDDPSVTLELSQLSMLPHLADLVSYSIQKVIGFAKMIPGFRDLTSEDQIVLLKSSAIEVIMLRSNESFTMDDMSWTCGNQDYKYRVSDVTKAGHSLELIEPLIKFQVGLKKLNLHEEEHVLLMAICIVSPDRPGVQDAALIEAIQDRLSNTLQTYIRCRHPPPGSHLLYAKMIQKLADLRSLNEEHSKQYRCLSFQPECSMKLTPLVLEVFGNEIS
Chain of Peroxisome proliferator-activated receptor gamma (Homo sapiens) (P37231 whole entry, looked up): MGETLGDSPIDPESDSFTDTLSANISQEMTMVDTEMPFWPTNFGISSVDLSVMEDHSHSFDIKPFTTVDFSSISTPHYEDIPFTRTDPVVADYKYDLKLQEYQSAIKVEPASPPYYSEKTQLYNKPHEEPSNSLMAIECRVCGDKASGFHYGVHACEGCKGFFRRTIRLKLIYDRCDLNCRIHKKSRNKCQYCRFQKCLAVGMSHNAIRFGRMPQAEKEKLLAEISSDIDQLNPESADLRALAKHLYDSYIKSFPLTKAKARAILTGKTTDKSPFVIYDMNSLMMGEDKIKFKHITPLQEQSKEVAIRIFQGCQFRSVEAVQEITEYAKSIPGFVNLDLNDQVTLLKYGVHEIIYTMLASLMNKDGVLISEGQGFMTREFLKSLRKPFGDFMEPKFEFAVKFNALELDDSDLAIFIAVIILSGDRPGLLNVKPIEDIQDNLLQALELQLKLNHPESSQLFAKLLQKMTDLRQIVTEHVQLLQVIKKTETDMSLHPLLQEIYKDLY

C/C=C1/C(=O)C[C@H]2[C@@H]3CCC4=CC(=O)CC[C@]4(C)[C@H]3CC[C@]12C
inactive: Potency [2] | Potency [5]
active: Potency [1] 56.2 µM | activity change, negative = cytotoxicity [3] -151% | Potency [4] 39.8 µM

COc1cc(-c2ccc(N=C=O)c(OC)c2)ccc1N=C=O
inactive: Potency [1] > 92 µM | Potency [2] | Potency [6] | Potency [7] | max response [8] -6.94% | activity change % (negative = inhibition) [9] -7.61%

CCOC(=O)C1OC1c1ccccc1 (stereo not drawn)
-6.92%: max response [14]
inactive: Potency [1] > 92 µM | Potency [2] | Potency [10] | Potency [11] | Potency [12] | Potency [13] | Potency [15] | Potency [16] | max response [8] 9.69%

OC1CCCCC1
inactive: Potency [1] > 92 µM | activity change, negative = cytotoxicity [3] -12.6% | Potency [17] | Potency [6] | Potency [4] | Potency [5] | Potency [10] | Potency [7] | Potency [11] | Potency [12] | Potency [13] | Potency [15] | Potency [16] | max response [8] -3.43%
23.6%: max response [14]

C=CC1CO1 (stereo not drawn)
inactive: Potency [1] > 92 µM | Potency [6] | Potency [4] | Potency [5] | Potency [10] | Potency [7] | Potency [11] | Potency [15] | Potency [16] | max response [8] -9.54% | activity change % (negative = inhibition) [9] 4.27% | activation [18] -3.74%

C[C@@H]1CC2(OC(O)[C@]3(C)O[C@H]23)O[C@H]2C[C@@]3(C)[C@@H]4CC[C@H]5C(C)(C)C(O[C@@H]6OC[C@@H](O)[C@H](O)[C@H]6O)CC[C@@]56C[C@@]46CC[C@]3(C)[C@@H]12 (stereo partly drawn)
inactive: Potency [1] 41.2 µM | Potency [2] | Potency [19] | Potency [10] | Potency [7] | activation [18] -3.37%

Nc1cc([N+](=O)[O-])ccc1O
inactive: Potency [1] > 92 µM | Potency [2] | Potency [17] | Potency [6] | Potency [4] | Potency [19] | Potency [10] | Potency [7] | Potency [11] | Potency [15] | Potency [16] | activity change % (negative = inhibition) [9] 11.2% and 4.34%
32.9% and 36.8%: max response [14]

Oc1ccc2c(c1)OCO2
inactive: Potency [1] > 92 µM | Potency [2] | Potency [10] | Potency [7] | Potency [13] | max response [8] 10.9% | activity change % (negative = inhibition) [9] 5.85%

O=[N+]([O-])c1ccccc1Nc1ccccc1
inactive: Potency [1] > 92 µM | Potency [6] | Potency [5] | Potency [19] | Potency [10] | Potency [16] | max response [8] 0.845% | activity change % (negative = inhibition) [9] 8.34%

CC(=O)c1ccc(Cl)c(Cl)c1Cl
inactive: Potency [1] > 92 µM | Potency [6] | Potency [5] | Potency [19] | Potency [11] | Potency [13] | Potency [16] | max response [8] 5.75% | activation [18] -1.64%

CC(C)S
inactive: Potency [1] > 92 µM | Potency [17] | Potency [6] | Potency [5] | Potency [19] | Potency [10] | Potency [7] | Potency [12] | Potency [13] | Potency [15] | activity change % (negative = inhibition) [9] 11.8%
-7.04%: max response [14]
